HCMV antiviral = inhibitors of human cytomegalovirus; activity change, negative = inhibition, % at 57.5 µM; 4.5% of 410,000 active; HFF cells, HCMV-luciferase reporter, 72 h; hits give low values; in the data active = activity change below about -60%; inconclusive = no clear call, values can overlap the other calls; inactive = above about -39%
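Compounds were evaluated in HFFs infected with an HCMV luciferase reporter virus (MOI 1 PFU/cell). Luciferase in lysates collected 72 h post infection served as the replication measure.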
Sm TGR inh = inhibitors of Schistosoma mansoni thioredoxin glutathione reductase; Potency, µM (titrated, usually from 114 µM), most hits filed as inhibitors; purified TGR, DTNB reduction, TNB absorbance 405 nm; AID 485364; Q962Y6; 3% of 360,000 active; also: nearly all actives have a fitted effect of over 60% in size
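TGR 20 nM + NADPH 100 uM (dispensed conc.), cpd preinc 15 min RT; start with NADPH (500 uM addition) then DTNB (15 mM addition). Kinetic TNB absorbance, 405 nm filter. Four-parameter Hill fit across titration.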
Pf growth 96h = P. falciparum growth inhibition at 96 hours. P. falciparum luciferase reporter growth, 96 h. Potency, µM (titrated, usually from 28.7 µM), most hits filed as inhibitors. 6.9% of 320,000 active
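Infected RBCs, 2% Hct / 0.05% parasitemia final; luciferase-reporter P. falciparum; cpd 96 h, 37 C, 5% CO2; luciferase detection reagent; luminescence.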
SARS PLpro yeast = inhibitors of SARS-CoV papain-like protease in yeast. S. cerevisiae expressing SARS-CoV PLpro, growth rescue. Potency, µM (highest dose often 32.9 µM), hits mostly activators. 0.19% of 330,000 active. AID 485353; calls by dose curve; also: nearly all actives have a fitted effect of over 55% in size
Pf growth 48h = inhibits P. falciparum growth in the first generation, 48 h; 5.9% of 310,000 active; Potency, µM (series often up to 28.7 µM), usual class: inhibitors; P. falciparum luciferase growth in erythrocytes, 48 h; AID 504832
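A one-generation exposure of luciferase-tagged malaria parasites in RPMI 1640/Albumax erythrocyte culture, 37 C and 5% CO2. Inhibition is inferred from decreased luminescence after adding detection reagent.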
HCV inhibitor = inhibitors of hepatitis C virus infection | Huh7.5.1 HCVcc-Cre infection, luciferase reporter, 44 h | 3.4% of 340,000 active | Potency, µM (doses to about 41.8 µM), actives largely listed as inhibitors
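Seed cells (1,000/well) for 4 h; treat with compound and infect with HCVcc-Cre, moi about 0.5. Incubate 44 h, then detect luciferase activity.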
Hits are given with their value; - = inactive; ? = inconclusive; . = no result given; [ ] = remark or other dose. Sampled rows, rich in hits. Any-hit rate of the full collection: about 15%. Unless noted, calls follow the shape of the dose curve; as a rule, active = well fitted curve in the direction sought with a large enough effect; inconclusive = small, poorly fitted or top-dose-only effect, or another doubt; inactive = no such curve, though single readings can be large; an effect the other way counts as inactive or inconclusive.

SMILES	HCMV antiviral	Sm TGR inh	Pf growth 96h	SARS PLpro yeast	Pf growth 48h	HCV inhibitor
CC1=C(C(=O)OCc2ccc3c(c2)OCO3)C(c2ccc(Cl)cc2)NC(=O)N1 (centres undefined)	-85.7	-	-	-	.	?
COc1ccc(C(=O)N/N=C(\c2ccccc2)c2ccccn2)cc1	-98.8	-	3.7µM	-	2.62µM	2.82µM
COc1ccc(OC)c(NC(=O)CSc2cn(CC(=O)N3CCCCCC3)c3ccccc23)c1	?	-	.	.	.	.
O=C(NC1CC2CCCC(C1)N2C(=O)Nc1ccccc1F)C1CC1 (centres undefined)	-	-	-	-	-	-
Cc1nn(-c2ccccc2)nc1C(=O)Nc1nnc(C(F)(F)F)s1	-	-	-	-	-	-
CCOc1ccc(Cl)cc1CSc1n[nH]c(C)n1	-72	.	-	-	?	?
O=C(COc1ccccc1)N1CCCC1	-	-	?	-	-	-
O=C(OCC#CCSc1nnc(-c2ccncc2)o1)c1cccs1	-	?	12µM	-	-	-
C=CCNc1nc2c(c(=O)[nH]c(=O)n2C)n1CCCc1ccccc1	-	-	?	-	-	-
CN(CC(=O)Nc1ccc(Cl)c(C(F)(F)F)c1)C(=O)CCN1C(=O)C2CC=CCC2C1=O (centres undefined)	-	-	-	-	-	-
O=C(Cc1cccc(C(F)(F)F)c1)N1CCCC1	-	-	-	-	-	-
Cn1c(=O)n(CC(=O)N2CCN(c3nnc(-c4ccccc4)c4ccccc34)CC2)c2ccccc21	?	-	13.1µM	-	-	?
CCN1CCc2nc(N)oc2CC1	-70	5.6µM	-	.	-	-
COc1ccc(N2CC(C(=O)N(CC(C)C)c3c(N)n(Cc4ccccc4)c(=O)[nH]c3=O)CC2=O)c(OC)c1 (centres undefined)	-	-	-	-	-	-
COC(=O)CSc1nnc(-c2ccncc2)o1	-	-	.	-	-	-
NC(=O)/C(=C\c1cccnc1)NC(=O)c1ccccc1	-	-	-	-	-	-
O=C(O)c1cccc(N/N=C/c2sc(N3CCOCC3)nc2-c2ccccc2)c1	-	-	5.22µM	-	?	-
C[C@@H]1CN([C@@H](C)CO)C(=O)c2cc(Br)cnc2O[C@H]1CN(C)C(=O)Cc1cccnc1	-	.	.	.	.	.
COc1ccc(-n2nnnc2C(c2cc3ccccc3o2)N2CCC(n3c(=O)[nH]c4ccccc43)CC2)cc1 (centres undefined)	-100.3	.	.	.	.	.
COc1ccc(OCC(=O)N(Cc2cccc(OC)c2)C2CCS(=O)(=O)C2)cc1 (centres undefined)	-	-	.	.	.	.
CN(C)S(=O)(=O)c1cccc(NC(=O)c2ccc(Sc3nncn3C)c([N+](=O)[O-])c2)c1	-	-	?	-	?	?
O=C(Nc1ccccc1C(F)(F)F)c1cc(-c2ccccc2O)on1	-	-	0.465µM	-	1.04µM	-
O=C(NC(=S)N1CCCCCC1)c1ccc(Cl)cc1Cl	-	-	9.3µM	-	?	-
COCC1CCN(Cc2nc(COc3ccccc3)no2)C1 (centres undefined)	-	-	-	-	?	-
CN1CCN(CCOC2c3ccccc3CSc3ccc(Cl)cc32)CC1 (centres undefined)	-	-	10.4µM	-	?	?
SMILES	HCMV antiviral	Sm TGR inh	Pf growth 96h	SARS PLpro yeast	Pf growth 48h	HCV inhibitor
NS(=O)(=O)c1ccc(CNC(=O)c2sccc2-c2ccccc2)cc1	-	-	-	-	-	-
CCOC(=O)CNC(=O)CSc1nccn1Cc1ccco1	?	-	-	-	-	-
O=C(O)c1nc(=O)[nH]c(=O)[nH]1	.	.	-	.	-	.
Cn1c(=O)c2c(nc(CN3CCC(Cc4ccccc4)CC3)n2CCN2CCOCC2)n(C)c1=O	-	-	.	-	-	-
CCOc1ccc(-n2c([S-])c(C(=O)Nc3ccc(S(=O)(=O)N4CCOCC4)cc3)[n+]3cc(C(N)=O)ccc23)cc1	-	-	?	-	12µM	-
O=C(CCc1ccncc1)N1CCCC(Nc2ccc(F)c(F)c2)C1 (centres undefined)	-	-	13.1µM	-	-	-
CCCCCCCCCCCCCCCCCCCCCCO	.	.	-	.	-	.
CCOC(=O)C1(CC2CC2)CCN(Cc2cnc(-c3ccccc3C)nc2)CC1	-	-	?	-	13µM	?
CCOC(=O)c1noc2nc(C)n(CC(=O)NC(C)CC)c(=O)c12 (centres undefined)	-	-	.	.	.	.
O=C(NCc1ccc(F)cc1)c1ccc(S(=O)(=O)N2CCCC2)cc1	-	.	.	.	.	.
Cc1nc(SCc2ccccc2C)n[nH]1	-	-	-	-	-	-
C/C(=N/NS(=O)(=O)c1cc(C)ccc1C)c1ccncc1	-	-	12µM	-	-	-
Cc1nnc2sc(SCC(=O)Nc3ccc(Br)cc3)nn2c1=O	-	-	?	-	?	-
CCOC(=O)c1sc(NC(=O)c2ccc(S(=O)(=O)N3CCOCC3)cc2)cc1C	-	-	5.86µM	-	?	?
CCCCOc1ccc(C(=O)Oc2cccnc2)cc1	-	-	?	-	-	-
COc1cccc(-n2ccn(CC(=O)c3ccc(F)cc3)c(=O)c2=O)c1	-	-	.	.	.	.
CCN(C(=O)CN1CCCc2ccccc21)c1c(N)n(Cc2ccccc2)c(=O)[nH]c1=O	.	-	.	-	-	-
Clc1ccc(Nc2nnc(Cc3ccncc3)c3ccccc23)cc1	-	.	6.75µM	.	13.5µM	.
CCc1ccc(-c2nnn(CCC(=O)OC)n2)cc1	?	-	4.7µM	-	-	-
c1ccc(Cn2c(CSc3nnnn3-c3ccccc3)nc3ccccc32)cc1	-	-	15µM	-	?	-
Cc1cc(C=O)c(C)n1-c1ccc2c(c1)OCO2	-	-	3.7µM	-	-	-
CCOC(=O)/C=c1\s/c(=C\c2sccc2C)c(=O)n1CC(=O)NCc1ccc(C)cc1	-	.	-	-	-	.
O=C(COc1ccccc1Cl)Nc1ccc2c(c1)OCO2	-	-	-	-	-	-
CC(=O)Nc1cccc(C(=O)OC(C(=O)c2ccc(C)cc2)c2ccccc2)c1 (centres undefined)	-	-	-	-	1.5µM	?
Cc1c(C)c2c(OCC(=O)Nc3ccc(CCO)cc3)cc3c(c2oc1=O)CCC(C)(C)O3	-	-	13.1µM	-	8.28µM	?
COc1ccc(NN=Nc2nc3c([nH]2)c(=O)n(C)c(=O)n3C)cc1	-	18µM	-	-	-	?
O=C(CC1C=Cc2ccccc2N1C(=O)c1ccccc1)c1ccccc1 (centres undefined)	-	-	0.586µM	-	?	10µM
CCc1nnc(SCC(=O)Nc2cccc(C(F)(F)F)c2)c2cc3oc(C)cc3n12	-	-	.	.	.	.

Screening results as filed in PubChem BioAssay.
